A selection follows.
aSyn 5UTR act – Activators working through SNCA 5'UTR binding (MLPCN) | alpha-synuclein 5'UTR reporter, activators screen | activity score, % (tested at 7.5 µM), hits read low | actives 7.1% (n = 300,000) | AID 1814; in the data active = activity score below about -60%
The depositor's hits bear a star.

SMILES	aSyn 5UTR act
CC(=O)c1ccc(NC(=O)CSc2nc(N3CCOCC3)nc(N3CCOCC3)n2)cc1	-72.7*
Cc1ccc(N=Nc2ccc(N)cc2C)c(S(N)(=O)=O)c1	-80.5*
CCN(CC)CCNC(=O)c1cc2c(=O)n(CC)c3ccccc3c2s1	-124.6*
Cc1nc2ccc(NC(=O)c3cc(Cl)ccn3)cc2s1	-74.0*
Cn1c(SCc2nc3ccccc3s2)nnc1-c1cccs1	-67.1*
O=C(NC1CCCC1)c1cc(-c2ccccc2O)on1	-77.4*
Cc1ccc(C(=O)Nc2ccc3c(c2)nc(CCNC(=O)c2ccco2)n3C)cc1	-103.9*
COc1ccc(OC)c(C(=O)Nc2ccc3[nH]ccc3c2)c1	-112.1*
Cc1cc([N+](=O)[O-])ccc1NC(=O)c1csc(C)c1C	-97.8*
Cc1ccccc1NC(=O)Nc1ccccn1	-110.7*
O=C(c1ccc(COc2ccc(Cl)cc2)cc1)N1CCCCC1	-85.5*
COc1ccc(-c2csc(NC(=O)c3ccc(C(C)(C)C)cc3)c2C(=O)O)cc1	42.5
CCOc1ccc(N=C2NC(=O)S/C2=C\c2ccc(N(C)C)cc2)cc1	-128.8*
Cc1ccc(OCc2ccc(Br)cc2)c([N+](=O)[O-])n1	-141.1*
CC(=O)Nc1ccc(-c2csc(Nc3cccc(C)n3)n2)cc1	-181.7*
Cc1cccn2c(=O)c3cc(C(=O)NCC4CCCO4)c(=N)n(CCc4ccccc4)c3nc12 (stereo unspecified)	-100.8*
Cn1c(CN2CCCCC2)nc2cc(NC(=O)c3cccs3)ccc21	-67.7*
O=C(Cc1cccs1)N/N=C/C=C/c1ccccc1	-70.1*
CC(=O)N1CCOc2ccc(S(=O)(=O)N3CCCCC3)cc21	-250.3*
CCS(=O)(=O)N1CCCC(c2nc(-c3cccc(OC)c3)no2)C1 (stereo unspecified)	-102.3*
Clc1ccccc1-c1nnc2sc(-c3ccc4c(c3)OCO4)nn12	-90.7*
Cc1ccnc(Nc2nc(-c3ccc(Cl)cc3)cs2)c1	-163.4*
O=C(NCc1ccco1)Nc1ccc(Br)cc1Cl	-170.4*
CCOC(=O)c1[nH]c2ccc(OC)cc2c1C	-122.3*
COc1ccc(C(=O)NC(=S)NNC(=O)c2cnccn2)cc1OC	90.5
SMILES	aSyn 5UTR act
O=C(Nc1nc2c(cc3c4c(cccc42)CC3)s1)c1ccccc1Cl	-65.0*
Cc1ccc(OC(=O)c2ccc3nc(C)sc3c2)cc1	-76.1*
CC(C)N1C(=O)/C(=C/c2nc3ccccc3c(=O)n2-c2ccccc2)c2ccccc21	-66.5*
Clc1ccccc1CN1CCN(/N=C/C=C\c2ccco2)CC1	-78.3*
COc1cc(OC)cc(C(=O)Nc2ccc3nc4n(c(=O)c3c2)CCCCC4)c1	-114.8*
COc1ccccc1NC(=O)COc1ccccc1	-91.4*
COc1cc(/C=N/NC(=Nc2ccc(C)cc2)c2nc3ccccc3s2)ccc1O	-148.5*
CC1CCOC(c2coc3ccccc3c2=O)O1 (stereo unspecified)	-113.0*
CSc1nc(N)nc(SCC(=O)c2ccccc2)c1C#N	-76.0*
COc1ccc(-c2nnc(-c3ccc(N)cc3)o2)cc1	-112.6*
Cc1cc(C(=O)COC(=O)c2cccn2C)c(C)n1Cc1ccco1	76.9
Cc1ccc(-c2noc(C3CCCCC3)n2)cc1	-187.3*
CCc1ccc2nc(NC(=O)c3cc(C)on3)sc2c1	-66.1*
CN(CC(=O)Nc1ccccc1Br)C(=O)c1cc2c(s1)CCCCC2	-120.7*
CCCC(=O)Nc1ccc(NC(=O)c2ccccc2Cl)nc1	-76.1*
COc1cc(C=O)ccc1OCc1ccc(Cl)nc1	-106.1*
CSC1=NC(=O)/C(=C/c2ccc(SC)cc2)S1	-80.7*
O=C(Nc1ccccn1)Nc1ccccc1[N+](=O)[O-]	-90.9*
N/C(=N\OC(=O)c1ccc(Br)cc1)c1ccncc1	-109.9*
COc1ccc(C(=O)Nc2ccc(N3CCN(C)CC3)cc2)cc1	-164.6*
Cc1cc(NC(=O)CSc2nc(C3CC3)nc3sc4c(c23)CCC(C)C4)no1 (stereo unspecified)	-69.5*
COc1ccc(N2C(=S)N(C(=O)c3ccccc3)C(=Nc3ccccc3)C2=Nc2ccccc2)cc1	-120.0*
COc1ccc(-c2c(-c3cc(OC)c(OC)c(OC)c3)noc2C)cn1	76.5
Cc1cc(NC(=O)CSc2nc3c(cc2C#N)CCCC3)no1	-73.6*
O=C(Nc1nc(-c2cc(F)ccc2F)cs1)C1=COCCO1	-62.6*
SMILES	aSyn 5UTR act
Cc1cccc(C(=O)Nc2sc(-c3ccccc3)cc2C(=O)O)c1	-180.4*
CCc1ccc(C2=NN(S(C)(=O)=O)C(c3cccs3)C2)cc1 (stereo unspecified)	-92.3*
Cc1ccc(C#N)c(SCc2nnc(-c3ccc(Cl)cc3)o2)n1	89.7
Cc1ccc(NC(=O)c2ccc(CSc3nnc(C)s3)cc2)cc1	-75.0*
CC1CCC2(CC1)NC(=O)N(CC(=O)Nc1ccc3c(c1)OCCO3)C2=O (stereo unspecified)	-99.5*
Cc1ccc(Cn2nc(-c3ccccc3)nc2-c2ccccc2)cc1	-154.4*
O=C(/C=C/c1ccc(Cl)cc1Cl)Nc1cccc(S(=O)(=O)NC2=NCCCCC2)c1	-66.9*
COc1ccc2c(c1)CC/C2=N\NC(=O)c1ccccc1	-111.3*
N/C(=N\OC(=O)c1cccs1)c1ccc(Cl)cc1	-104.0*
O=C(Cc1c[nH]c2ccccc12)Nc1nc2ccccc2[nH]1	-101.3*
O=C(c1ccc(-c2nc3ccccc3s2)s1)N1CCOCC1	100.4
C/C(=N\Nc1nncc2ccccc12)c1ccc(C(C)(C)C)cc1	-83.6*
Cc1ccc(C2=CSC3=NNC4(CCCCC4)NN23)cc1	-126.0*
N#C/C(=C/c1ccc(N2CCCCCC2)o1)c1ccc(Cl)cc1	-299.3*
O=C(Nc1nc2ccccc2s1)c1ccc([N+](=O)[O-])o1	-173.0*
CCOc1ncccc1C(=O)Nc1ccc2nc(C)sc2c1	-74.6*
CN(C)CCCN(C(=O)c1ccc2c(c1)CCCC2)c1nc2ccc(F)cc2s1	-156.7*
Cn1cccc1-c1nc2ccc(NC(=O)c3ccco3)cc2[nH]1	-131.9*
Cc1[nH]nc(Nc2ccc(Br)cc2)c1[N+](=O)[O-]	-163.5*
CC(C)Cc1nnc(NC(=O)c2ccc([N+](=O)[O-])cc2)s1	-95.0*
CCOC(=O)N1CCN(C(=O)c2nc3ccccc3s2)CC1	-92.7*
CCOC(=O)C1CCN(C(=O)C2CCN(c3ncnc4c3nc3n4CCCCC3)CC2)CC1	-107.7*
N#C/C(=C(/O)CSc1ccccn1)c1nc2ccccc2s1	-62.2*
O=C(CCc1ccccc1)Nc1nc2c(F)cc(F)cc2s1	-99.0*
CCOC(=O)c1c(-c2ccccc2)nc2ccc(C)cn12	-165.9*
SMILES	aSyn 5UTR act
O=C(N/N=C/c1cccc(NC(=O)c2ccc(Cl)cc2)c1)c1cccc(O)c1	-68.1*
CCn1c(=O)c2cc(C(=O)NC(C)C)sc2c2ccccc21	-79.1*
O=C(NC1CCCC1)c1cc(-c2cccc(Cl)c2)on1	-185.8*
Cc1ccn(C(=O)c2ccc(NC(=O)C3CCCCC3)cc2)n1	-70.4*
O=C(NCCc1ccccc1)C(=O)Nc1nccs1	-83.9*
C/C(=N\Nc1ccc(C(F)(F)F)cn1)c1ccncc1	-148.1*
Cc1ccc(NC(=S)/C(=C(\[O-])c2ccc(F)cc2)[n+]2ccccc2)cc1	-90.4*
CC(/C=C/c1ccc(N(C)C)cc1)=N\N=C(/N)SC1CC(=O)N(c2ccc(C(=O)O)cc2)C1=O (stereo unspecified)	-67.7*
COc1ccc(C2CC(c3ccc4ccccc4c3)=NN2C(=O)CN2CCC(C(N)=O)CC2)cc1 (stereo unspecified)	-133.7*
O=C(CSc1ccccn1)Nc1ccc2c(c1)C(=O)c1ccccc1C2=O	-68.2*
CC(C)(C)C(=O)/C(=C\c1ccc([N+](=O)[O-])cc1)n1cncn1	-276.5*
Cc1ccc(NC(=O)Nc2cc(S(C)(=O)=O)ccc2Cl)cc1	-77.0*
COc1ccc(N(Cc2cc3cc(OC)ccc3[nH]c2=O)S(=O)(=O)c2ccc(NC(C)=O)cc2)cc1	93.3
COc1cccc(-c2nnc3sc(-c4ccccn4)nn23)c1	-103.4*
O=C(Nc1nc2ccsc2c(=O)s1)c1ccc(F)cc1Cl	-117.3*
Cc1ccc(C(=O)CCC2CCCCC2=O)cc1 (stereo unspecified)	-151.2*
